In all, about 2,200 compounds went through this assay and about 480 (22%) were called active. The list is a sample of the results. Measured potencies and affinities stand elsewhere. A number with no mark means an inactive call. No rule for the calls is given here.
Test: S. Typhimurium GFP fluorescence modified counterscreen for PhoP regulon inhibitor project dose response (AID 1981);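 also: 0% = induced DMSO wells and 100% = uninduced wells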
Conditions: 4 h; series mostly up to 150 µM; inhibition: at the top concentration

For `Cc1cccc(Nc2nc(N)nc(CN3CCN(c4ccccc4)CC3)n2)c1`, which “inhibition” value is on record?
The value was 6.77%.

For `Cc1cccc(Nc2c3c(nc4ccccc24)CCC3)c1`, which “inhibition” value is on record?
Its value is 7.15%.

For `CCOC(=O)c1cnc2ccccc2c1Nc1ccc2c(c1)OCCO2`, which “inhibition” value is on record?
Its value is 4.99%.

Which “inhibition” value does the source give for `CCOc1ccc(Nc2nc(NCCN3CCOCC3)nc(OC)n2)cc1` here?
Its value is -4.02%.

For `CCc1ccc(Nc2nc(N)nc(CSc3nc4ccccc4s3)n2)cc1`, which “inhibition” value is on record?
The value was 10.7%.

For `Oc1cccc(Nc2c3ccccc3nc3ccccc23)c1`, which “inhibition” value is on record?
The value was 29.4%.

For `Cc1cccc(N2CCc3c2nc2ccccc2c3N)c1`, which “inhibition” value is on record?
Its value is 3.75%.

With `c1ccc(CNc2c3c(nc4ccccc24)CCC3)cc1` as the compound, how does the “inhibition” value read?
Its value is -11.6%.

Which “inhibition” value does the source give for `CC1(C)CC(=O)C(C=Nc2ccc(Cl)cn2)=C(O)C1` here?
The value was -4.41%.

Which “inhibition” value does the source give for `Cc1cc(C)n(-c2ccc(C(=O)OCC(=O)Nc3ccc([N+](=O)[O-])cc3)cc2)n1` here?
The value was -5.1%.

Which “inhibition” value does the source give for `O=C(NCCc1ccc(Cl)cc1)/C(=C/c1cccnc1)NC(=O)c1ccccc1` here?
Its value is -15.3%.

For `S=C(NCc1cccnc1)Nc1cccc(Cl)c1`, which “inhibition” value is on record?
Its value is -0.39%.

With `CCOc1ccc(S(=O)(=O)Nc2ccc(C(=O)N/N=C/c3c(C)nn(-c4ccccc4)c3N3CCCC3)cc2)cc1` as the compound, how does the “inhibition” value read?
The value was -6.55%.

Which “inhibition” value does the source give for `Cc1cccc(NC(=O)Cn2c(/C=C/c3ccccc3)nc3ccccc32)c1` here?
Its value is -10.8%.

Which “inhibition” value does the source give for `CC1CCCCN1Cc1cnc(Cl)s1` (centres undefined) here?
Its value is 2.45%.

With `Cc1ccc2nc(Cc3ccc(N)cc3)[nH]c2c1` as the compound, how does the “inhibition” value read?
Its value is 9.83%.

Which “inhibition” value does the source give for `Cc1ccc(-c2csc(N=C(N)N)n2)c(C)c1` here?
Its value is 30.2%.

Which “inhibition” value does the source give for `Cc1ccc(-c2nc3ccccc3s2)cc1S(=O)(=O)N1CCCC1` here?
Its value is -11.2%.

Which “inhibition” value does the source give for `Cn1c(SCC(=O)N2c3ccccc3CCc3ccccc32)nnc1-c1cc2ccccc2cc1O` here?
Its value is 34.6%.

Which “inhibition” value does the source give for `O=S(=O)(NC1=NCCCCC1)c1cccs1` here?
The value was 2.48%.

With `Cc1ccc(NC(=O)C2CC(=O)NC(N3CCCCC3)=N2)cc1Cl` (centres undefined) as the compound, how does the “inhibition” value read?
The value was 0.62%.

With `Cc1nn(CCOc2ccccc2)c(=O)n1-c1ccc(F)cc1` as the compound, how does the “inhibition” value read?
Its value is -5.37%.

For `CC(CCc1ccccc1)NC(=O)c1ccccc1` (centres undefined), which “inhibition” value is on record?
Its value is -1.11%.

For `CC(Cc1ccccc1Sc1ccccc1O)N(C)C` (centres undefined), which “inhibition” value is on record?
The value was -3.13%.

With `CC(C)CCn1c(SCC(=O)N2CC(=O)Nc3ccccc32)nc2scc(-c3cccs3)c2c1=O` as the compound, how does the “inhibition” value read?
Its value is 0.62%.

Which “inhibition” value does the source give for `O=C(O)C1(P(=O)(c2ccccc2)c2ccccc2)CCC1` here?
The value was -20.8%.

With `N#Cc1c(-c2ccccc2)ccn(Cc2cccc(Cl)c2)c1=O` as the compound, how does the “inhibition” value read?
Its value is 0.47%.

Which “inhibition” value does the source give for `COc1ccc(-c2nc3ncccc3n2O)cc1` here?
The value was -14.9%.

Which “inhibition” value does the source give for `Nc1ccccc1NC1=CC(=O)CC(c2ccco2)C1` (centres undefined) here?
The value was 3.13%.

Which “inhibition” value does the source give for `CCn1cc(C(=O)O)c(=O)c2cnc(N3CCN(C(=S)NC(=O)c4ccc(Cl)cc4)CC3)nc21` here?
The value was -19.7%.

With `CCn1cc(C(=O)OCC(=O)Nc2ccc(S(=O)(=O)N3CCCC3)cc2)c(=O)c2ccc(C)nc21` as the compound, how does the “inhibition” value read?
The value was -9.11%.

Which “inhibition” value does the source give for `COc1ccccc1N1CCN(C(=O)CSc2nc3ccccc3o2)CC1` here?
The value was 5.8%.

Which “inhibition” value does the source give for `O=C(O)Cn1cc(C(=O)c2ccco2)c2ccccc21` here?
Its value is -6.5%.

With `O=S(=O)(c1ccc(S(=O)(=O)N2CCN(C/C=C/c3ccccc3)CC2)cc1)N1CCCC1` as the compound, how does the “inhibition” value read?
The value was -21.5%.

With `NS(=O)(=O)c1ccc(Nc2nc(-c3ccc(O)cc3)cs2)cc1` as the compound, how does the “inhibition” value read?
The value was -5.72%.

Which “inhibition” value does the source give for `Fc1cccc(NCc2cn3ccccc3n2)c1` here?
The value was 0.65%.

For `CNc1nnc(-c2cccc(N(C)C)c2)s1`, which “inhibition” value is on record?
Its value is -1.85%.

For `COC(=O)c1c(C)[nH]c(C(C)=O)c1C`, which “inhibition” value is on record?
Its value is -4.71%.

Which “inhibition” value does the source give for `COc1ccc2c(c1)C1C=CCC1C(c1cc3c(cc1Br)OCO3)N2` (centres undefined) here?
The value was 26.4%.

With `COc1ccc(C(=O)N2CCc3cc(OC)c(OC)cc3C2)cc1OC` as the compound, how does the “inhibition” value read?
The value was -2.44%.

With `COc1ccc(S(=O)(=O)N2CCN(Cc3ccccc3)CC2)cc1` as the compound, how does the “inhibition” value read?
Its value is 1.55%.

Which “inhibition” value does the source give for `COc1ccc(C(=O)On2c(-c3ccc(Br)cc3)nc3ccccc3c2=O)cc1` here?
Its value is 6.84%.

For `COc1cccc(/C=N/n2c(C)nc3ccccc32)c1OC`, which “inhibition” value is on record?
Its value is -10.1%.

With `CSc1nc2ccccc2n1Cc1cccc(F)c1` as the compound, how does the “inhibition” value read?
The value was -9.11%.

For `CCCn1c(N)nc2ccccc21`, which “inhibition” value is on record?
The value was 14%.

With `COc1ccc2c(c1)nc(N)n2Cc1ccccc1` as the compound, how does the “inhibition” value read?
Its value is 5.95%.

Which “inhibition” value does the source give for `CCCCn1c(N)nc2ccccc21` here?
The value was 13.4%.

For `CCOc1cc(S(=O)(=O)N2CCN(CC)CC2)ccc1Cl`, which “inhibition” value is on record?
The value was -9.5%.

With `CC(C)Cn1cnc2sc3c(c2c1=N)CCCC3` as the compound, how does the “inhibition” value read?
Its value is -13%.

With `CCn1c(C)cc(=S)c2ccccc21` as the compound, how does the “inhibition” value read?
Its value is -32%.

Which “inhibition” value does the source give for `CC(C)(C)C1CCC2(CC1)Nc1cccc3cccc(c13)N2` here?
Its value is 36.6%.

Which “inhibition” value does the source give for `Cc1ccc(C(=O)CSc2ncnc3sc4c(c23)CCCC4)cc1` here?
Its value is -11.5%.

For `c1ccc(Cn2nnc3c(NCc4ccc5c(c4)OCO5)nc(C4CC4)nc32)cc1`, which “inhibition” value is on record?
The value was -2.72%.

Which “inhibition” value does the source give for `CCC(CC)C(=O)N1c2ccc(F)cc2CCC1C` (centres undefined) here?
The value was 0.41%.

For `Cc1nc(N2CCN(Cc3ccccc3)CC2)nc2c1C(=O)CC(C)C2` (centres undefined), which “inhibition” value is on record?
Its value is 5.44%.

Which “inhibition” value does the source give for `Cc1cc(/C=N/NC(N)=S)c(C)n1-c1ccc(Cl)c(Cl)c1` here?
Its value is -26.8%.

Which “inhibition” value does the source give for `Cn1cccc1CC(=O)N/N=C/C(Cl)=C/c1ccccc1` here?
Its value is 15.1%.

Which “inhibition” value does the source give for `CSc1ccc2c(c1)C(N1CCN(C)CC1)Cc1ccccc1S2` (centres undefined) here?
The value was 20.5%.

With `c1ccc2c(c1)Sc1ccccc1N2CC1CN2CCC1CC2` (centres undefined) as the compound, how does the “inhibition” value read?
Its value is 18.1%.

With `O=C(CSc1nc2ccccc2o1)Nc1ccc(N2CCOCC2)cc1` as the compound, how does the “inhibition” value read?
Its value is -19.7%.

With `O=C1CC(c2ccccc2)n2nc(NC(=O)c3ccccc3)nc2N1` (centres undefined) as the compound, how does the “inhibition” value read?
The value was -4.4%.

Which “inhibition” value does the source give for `CCN(c1ccc(OCC(=O)OCC(=O)Nc2ccc(F)c(F)c2F)cc1)S(=O)(=O)c1ccccc1` here?
Its value is 11.7%.

Which “inhibition” value does the source give for `O=C(Cc1n[nH]c(=O)c2ccccc12)OCC(=O)c1ccc2c(c1)OCCO2` here?
The value was 6.84%.

With `CC1CCN(C(c2cc3cc4c(cc3[nH]c2=O)OCO4)c2nnnn2CC2CCCO2)CC1` (centres undefined) as the compound, how does the “inhibition” value read?
Its value is -12.8%.

Which “inhibition” value does the source give for `COc1ccc(N(CC(=O)Nc2ccccc2SC)S(C)(=O)=O)cc1OC` here?
Its value is -0.04%.

With `Nc1cc(N)nc(SCc2cc(=O)oc3cc4c(cc23)CCC4)n1` as the compound, how does the “inhibition” value read?
The value was 0.78%.

Which “inhibition” value does the source give for `Nc1nnc(Sc2ccc(Cl)cc2[N+](=O)[O-])s1` here?
Its value is 0.13%.

With `CCN(CC)S(=O)(=O)c1ccc2[nH]cc(C(=O)NCCc3ccccc3)c(=O)c2c1` as the compound, how does the “inhibition” value read?
Its value is 3.6%.

Which “inhibition” value does the source give for `O=C(CSc1nccc(=O)[nH]1)N1c2ccccc2CCc2ccccc21` here?
Its value is -5.17%.

Which “inhibition” value does the source give for `O=C(CSc1nc(Nc2ccccc2)nc(N2CCOCC2)n1)Nc1ccc([N+](=O)[O-])cc1` here?
Its value is 2.48%.

For `Cc1cc(=O)oc(C)c1C(=O)NCc1cccnc1`, which “inhibition” value is on record?
Its value is 2.68%.

For `COc1ccc(Cl)cc1Nc1nc(-c2sc(NC(=O)c3ccco3)nc2C)cs1`, which “inhibition” value is on record?
The value was 17.1%.

With `O=C(NNc1nc(-c2ccccc2)cs1)c1ccco1` as the compound, how does the “inhibition” value read?
Its value is -17.3%.

With `Cc1cc(C)cc(OC(=O)CS(=O)c2ccc(C(F)(F)F)cc2[N+](=O)[O-])c1` (centres undefined) as the compound, how does the “inhibition” value read?
The value was -13.2%.

From PubChem BioAssay AID1981 (Southern Research Specialized Biocontainment Screening …, 2009)
